Assay results reported in PubChem BioAssay.
“And” between values parts separate entries of the source, which are not always exact repeats. Equal entries are not always repeated. For some of these results: Results with a measured potency or affinity are listed apart. The source made the active and inactive calls. Unless noted, how the calls were made is not given here.

How the values were obtained:
[1] = antimalarial activity against Dd2 strain (AID 2302;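 active means growth inhibition above 50% at the single 2 µM test dose, taken to imply half-maximal potency below 2 µM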;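 further: 0% = DMSO untreated growth and 100% = chloroquine plus artemisinin killed control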); details: P. falciparum Dd2 in RBCs, LDH growth readout, 72 h; at 2 µM; active compounds read high
[2] = HepG2 cytotoxicity, primary screen, cytotoxicity control for P. falciparum antimalarial project, cell-based, ATP luminescence (AID 2303;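 active means inhibition above 50%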;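 further: 0% = DMSO wells and 100% = digitonin-killed cells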); details: HepG2 viability, 24-48 h, at 10 µM, active compounds read high
[3] = target: L-lactate dehydrogenase (Plasmodium falciparum (isolate CDC / Honduras)) (UniProt Q27743); test: PfLDH activity inhibition – cell lysate, 3D7 strain, counter-screen for P. falciparum growth inhibition project (AID 2304);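 further: 0% = vehicle and 100% = reference inhibitor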; details: P. falciparum 3D7 crude extract, LDH APAD/NBT absorbance; at 2 µM; active compounds read high
Sequence of L-lactate dehydrogenase (Plasmodium falciparum (isolate CDC / Honduras)) (Q27743 whole entry, looked up): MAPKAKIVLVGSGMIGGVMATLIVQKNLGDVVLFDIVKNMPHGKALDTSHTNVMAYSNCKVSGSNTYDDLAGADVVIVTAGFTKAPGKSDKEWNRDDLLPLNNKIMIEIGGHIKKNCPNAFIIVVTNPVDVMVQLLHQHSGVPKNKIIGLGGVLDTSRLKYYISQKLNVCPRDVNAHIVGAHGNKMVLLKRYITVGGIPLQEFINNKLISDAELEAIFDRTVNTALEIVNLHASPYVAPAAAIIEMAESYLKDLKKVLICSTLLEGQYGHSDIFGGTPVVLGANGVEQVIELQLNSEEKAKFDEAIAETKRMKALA

[4] = inhibition of 3D7 malaria parasite growth – strain 3D7 (AID 2306);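 further: 0% = DMSO wells and 100% = chloroquine plus artemisinin control wells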; details: P. falciparum 3D7 erythrocytic growth, LDH absorbance, 72 h; at 2 µM; active compounds read high
[5] = target: Calcium-dependent protein kinase 1 (Plasmodium falciparum (isolate 3D7)) (UniProt P62344); test: PfCDPK1 kinase inhibitors, biochemical, TCAMS library (AID 1159585; cut-off not given, nearly all actives have IC50 up to about 0.98 µM;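 further: inhibitors leave more ATP so luminescence rises with inhibition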); details: recombinant PfCDPK1, Kinase-Glo ATP depletion luminescence
Sequence of Calcium-dependent protein kinase 1 (Plasmodium falciparum (isolate 3D7)) (P62344 whole entry, looked up): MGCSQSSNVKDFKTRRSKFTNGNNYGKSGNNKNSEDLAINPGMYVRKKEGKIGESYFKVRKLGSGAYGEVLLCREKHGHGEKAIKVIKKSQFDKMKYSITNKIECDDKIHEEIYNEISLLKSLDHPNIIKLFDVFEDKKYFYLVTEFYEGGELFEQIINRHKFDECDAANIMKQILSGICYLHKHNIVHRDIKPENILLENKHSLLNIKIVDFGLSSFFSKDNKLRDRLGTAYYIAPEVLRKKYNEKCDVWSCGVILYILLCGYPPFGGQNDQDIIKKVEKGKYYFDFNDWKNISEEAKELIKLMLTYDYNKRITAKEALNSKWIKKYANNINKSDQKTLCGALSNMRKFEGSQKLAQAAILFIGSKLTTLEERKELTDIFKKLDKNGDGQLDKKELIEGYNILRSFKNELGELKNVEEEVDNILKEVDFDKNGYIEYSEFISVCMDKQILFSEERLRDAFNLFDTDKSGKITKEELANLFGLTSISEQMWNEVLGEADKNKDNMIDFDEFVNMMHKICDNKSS

[6] = target: Plasmodium falciparum protein kinase 6 (PK6, PF3D7_1337100) (UniProt Q8IDW1); test: PfPK6 kinase inhibitors, biochemical, TCAMS library (AID 1159586); details: recombinant PfPK6, Kinase-Glo ATP depletion luminescence
Sequence of Plasmodium falciparum protein kinase 6 (PK6, PF3D7_1337100) (Q8IDW1 1-305): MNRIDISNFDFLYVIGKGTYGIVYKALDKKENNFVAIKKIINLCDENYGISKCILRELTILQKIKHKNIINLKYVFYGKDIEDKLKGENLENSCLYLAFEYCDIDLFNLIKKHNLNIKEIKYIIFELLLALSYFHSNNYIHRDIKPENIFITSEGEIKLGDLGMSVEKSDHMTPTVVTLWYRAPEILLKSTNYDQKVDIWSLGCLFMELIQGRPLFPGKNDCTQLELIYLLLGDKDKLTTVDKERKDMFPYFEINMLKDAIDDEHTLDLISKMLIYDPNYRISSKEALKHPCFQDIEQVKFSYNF

[7] = target: Protein kinase 7 (PK7), Plasmodium falciparum 3D7 (PF3D7_0213400) (UniProt Q7YTF7); test: inhibition of Plasmodium PK7 catalytic activity – biochemical, TCAMS antimalarial set, Kinase-Glo luminescence (AID 1159587); details: recombinant PfPK7, Kinase-Glo ATP depletion luminescence
Sequence of Protein kinase 7 (PK7), Plasmodium falciparum 3D7 (PF3D7_0213400) (Q7YTF7 1-343): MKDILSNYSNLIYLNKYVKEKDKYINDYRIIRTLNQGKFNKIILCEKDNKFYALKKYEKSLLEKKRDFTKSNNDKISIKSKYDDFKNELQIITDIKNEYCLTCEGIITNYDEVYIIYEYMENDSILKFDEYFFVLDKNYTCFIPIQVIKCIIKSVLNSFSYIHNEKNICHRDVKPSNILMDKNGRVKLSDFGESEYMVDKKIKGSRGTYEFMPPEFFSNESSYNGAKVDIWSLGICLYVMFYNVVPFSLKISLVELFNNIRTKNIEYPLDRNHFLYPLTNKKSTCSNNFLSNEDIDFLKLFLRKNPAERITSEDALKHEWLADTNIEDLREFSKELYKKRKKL

[8] = target: Calcium-dependent protein kinase 4 (Plasmodium falciparum (isolate 3D7)) (UniProt Q8IBS5); test: PfCDPK4 kinase inhibitors, biochemical, TCAMS library (AID 1159588; cut-off not given, nearly all actives have IC50 up to about 0.91 µM); details: recombinant PfCDPK4, Kinase-Glo ATP depletion luminescence
Sequence of Calcium-dependent protein kinase 4 (Plasmodium falciparum (isolate 3D7)) (Q8IBS5 whole entry, looked up): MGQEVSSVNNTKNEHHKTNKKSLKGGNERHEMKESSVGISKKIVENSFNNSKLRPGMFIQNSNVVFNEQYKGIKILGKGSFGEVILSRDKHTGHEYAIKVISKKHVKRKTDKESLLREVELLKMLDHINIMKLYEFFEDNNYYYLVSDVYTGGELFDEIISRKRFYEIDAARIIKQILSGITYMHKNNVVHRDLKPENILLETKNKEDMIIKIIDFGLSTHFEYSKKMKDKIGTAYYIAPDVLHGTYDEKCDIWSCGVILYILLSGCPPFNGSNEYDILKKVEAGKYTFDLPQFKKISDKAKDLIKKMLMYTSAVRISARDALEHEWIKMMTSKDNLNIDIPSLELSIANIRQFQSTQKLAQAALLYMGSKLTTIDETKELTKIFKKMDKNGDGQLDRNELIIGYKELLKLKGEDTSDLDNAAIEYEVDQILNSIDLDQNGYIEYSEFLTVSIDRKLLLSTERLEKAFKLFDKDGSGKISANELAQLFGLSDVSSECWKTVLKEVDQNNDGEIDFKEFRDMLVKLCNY

Fc1ccccc1COc1ccc(Nc2ncnc3ccc(I)cc23)cc1Cl
inactive: growth inhibition [1] 37% | inhibition [2] 17% | inhibition [3] -4% | outcome [5] | outcome [6] | outcome [7] | outcome [8]
active: growth inhibition [4] 90%

COc1ccccc1NC(=O)c1cc(C(=O)c2cc(Cl)ccc2O)cn(-c2ccccc2OC)c1=O
active: growth inhibition [4] 92%
inactive: growth inhibition [1] 31% | inhibition [2] 9% | inhibition [3] 7% | outcome [5] | outcome [6] | outcome [7] | outcome [8]

Cc1cc(=O)c(-c2ccc(Oc3cccc(C(F)(F)F)c3)cc2)c(C)[nH]1
inactive: inhibition [2] 8% and 14% | inhibition [3] -2% and -1% | outcome [5] | outcome [6] | outcome [7] | outcome [8]
active: growth inhibition [1] 95% and 97% | growth inhibition [4] 96% and 97%

CCC(CC(NCCCCNC(=O)c1ccc(NC(=O)c2ccc(Cl)cc2)cc1)c1ccccc1)c1ccccc1OC (stereo not drawn)
active: growth inhibition [1] 76% and 56% | growth inhibition [4] 100% and 89%
inactive: inhibition [2] 23% and 10% | inhibition [3] -1% and 1% | outcome [5] | outcome [6] | outcome [7] | outcome [8]

CCCCN(Cc1cc(Cl)c(OC)c(OC)c1)c1ccc(C(O)(C(F)(F)F)C(F)(F)F)cc1
inactive: inhibition [2] 3% | inhibition [3] 6% | outcome [5] | outcome [6] | outcome [7] | outcome [8]
active: growth inhibition [1] 73% | growth inhibition [4] 98%

CN(C)C(=O)C(CC(=O)NCc1ccccc1Cl)N(C)C (stereo not drawn) (tested in a mixture with another compound)
inactive: growth inhibition [1] 2% | inhibition [2] 7% | inhibition [3] -3% | outcome [5] | outcome [6] | outcome [7] | outcome [8]
active: growth inhibition [4] 96%

Cc1ccc(CN2CCN(Cc3cccc(NC(=O)c4cccs4)c3)CC2)cc1C
inactive: inhibition [2] 41% | inhibition [3] 2% | outcome [5] | outcome [6] | outcome [7] | outcome [8]
active: growth inhibition [1] 68% | growth inhibition [4] 96%

O=C(Nc1cccc(C(F)(F)F)c1)Nc1ccc(Cl)c(Cl)c1
active: growth inhibition [1] 100% | growth inhibition [4] 100%
inactive: inhibition [2] 5% | inhibition [3] -4% | outcome [5] | outcome [6] | outcome [7] | outcome [8]

Cc1[nH]c2cccc(F)c2c(=O)c1Cc1ccc(Cl)cc1 (tested in a mixture with another compound)
inactive: inhibition [2] 7% and 6% | inhibition [3] 5% | outcome [5] | outcome [6] | outcome [7] | outcome [8]
active: growth inhibition [1] 94% and 92% | growth inhibition [4] 94% and 93%

O=C(NC(Nc1ccc([N+](=O)[O-])cc1)C(Cl)(Cl)Cl)c1cccc(Cl)c1 (stereo not drawn)
inactive: growth inhibition [1] 17% | inhibition [2] -2% | inhibition [3] 0% | outcome [5] | outcome [6] | outcome [7] | outcome [8]
active: growth inhibition [4] 92%

Cc1nc2ccccc2c(=O)n1NCc1ccc(Cl)c(Cl)c1
inactive: inhibition [2] 12% | inhibition [3] 0% | outcome [5] | outcome [6] | outcome [7] | outcome [8]
active: growth inhibition [1] 92% | growth inhibition [4] 96%

CC(C)CNCc1cccc(-c2ccc(CNC3CCN(Cc4ccccc4)CC3)cc2)c1
inactive: inhibition [2] 44% | inhibition [3] 3% | outcome [5] | outcome [6] | outcome [7] | outcome [8]
active: growth inhibition [1] 99% | growth inhibition [4] 100%

O=C(Nc1ccc2c(c1)CCN2C1CCN(Cc2cccc3cc[nH]c23)C1)c1ccco1 (stereo not drawn)
active: growth inhibition [1] 86% | growth inhibition [4] 88%
inactive: inhibition [2] -1% | inhibition [3] 2% | outcome [5] | outcome [6] | outcome [7] | outcome [8]

O=C(NCCc1ccc(Cl)c(Cl)c1)c1ccc(CNC(=O)c2ccc(O)c(-c3ccc(Cl)c(Cl)c3)c2)cc1
inactive: growth inhibition [1] 3% | inhibition [2] 0% | inhibition [3] -6% | outcome [5] | outcome [6] | outcome [7] | outcome [8]
active: growth inhibition [4] 97%

O=C(NC1CC1)c1ccc(Cn2c(SCc3cccc(Cl)c3)nc3ccccc3c2=O)cc1
inactive: inhibition [2] 2% | inhibition [3] 1% | outcome [5] | outcome [6] | outcome [7] | outcome [8]
active: growth inhibition [1] 70% | growth inhibition [4] 90%

O=C(NC1CCCCC1)N(Cc1cccc(-c2ccc(CNC3CCCC3)cc2)c1)C1CCN(Cc2ccccc2)CC1
active: growth inhibition [1] 89% | growth inhibition [4] 98%
inactive: inhibition [2] 37% | inhibition [3] -2% | outcome [5] | outcome [6] | outcome [7] | outcome [8]

CCCC(C)Nc1nc(C)cc(N[C@@H](CC(C)C)C(=O)NCCOc2ccccc2)n1 (stereo partly drawn)
inactive: growth inhibition [1] 28% | inhibition [2] 15% | inhibition [3] 1% | outcome [5] | outcome [6] | outcome [7] | outcome [8]
active: growth inhibition [4] 93%

Cc1ccc2c(NN=Cc3cccc(F)c3)cc(C)nc2c1
active: growth inhibition [1] 66% | growth inhibition [4] 96%
inactive: inhibition [2] 34% | inhibition [3] -2% | outcome [5] | outcome [6] | outcome [7] | outcome [8]

COc1ccc(Cn2c(SCc3ccc(C)cc3)nc3cc(OC)c(OC)cc3c2=N)cc1Cl
active: inhibition [2] 50% | growth inhibition [4] 92%
inactive: growth inhibition [1] 7% | inhibition [3] 5% | outcome [5] | outcome [6] | outcome [7] | outcome [8]

CN1CCC(NCc2ccc(-c3ccc(S(=O)(=O)NC4CCC4)s3)cc2)CC1
active: growth inhibition [4] 92%
inactive: growth inhibition [1] 31% | inhibition [2] 31% | inhibition [3] 1% | outcome [5] | outcome [6] | outcome [7] | outcome [8]

CC(=O)Nc1cccc(C(=O)Nc2cccc(-c3cccc(-c4nc5ccccc5[nH]4)c3)c2)c1
inactive: inhibition [2] 41% | inhibition [3] -5% | outcome [5] | outcome [6] | outcome [7] | outcome [8]
active: growth inhibition [1] 66% | growth inhibition [4] 100%

CCCn1c(Sc2ccc(C#N)c([N+](=O)[O-])c2)nnc1-c1cc(OC)cc(OC)c1
inactive: inhibition [2] 24% | inhibition [3] 6% | outcome [5] | outcome [6] | outcome [7] | outcome [8]
active: growth inhibition [1] 79% | growth inhibition [4] 98%

CC1CN(Cc2cccc(-c3ccc(-c4nc5ccc(F)cc5[nH]4)cc3)c2)CC(C)O1 (stereo not drawn)
active: growth inhibition [1] 88% | growth inhibition [4] 87%
inactive: inhibition [2] 45% | inhibition [3] -3% | outcome [5] | outcome [6] | outcome [7] | outcome [8]

CC(C)(C)CN1C(=O)C(c2ccccc2)(c2ccccc2)N=C1N
active: growth inhibition [1] 94% | growth inhibition [4] 98%
inactive: inhibition [2] 32% | inhibition [3] 1% | outcome [5] | outcome [6] | outcome [7] | outcome [8]

Oc1ccc(OCc2ccccn2)cc1
active: growth inhibition [4] 98%
inactive: growth inhibition [1] 0% | inhibition [2] 5% | inhibition [3] 2% | outcome [5] | outcome [6] | outcome [7] | outcome [8]

CC(C)c1ccc(CN2CCCCC(NC(=O)c3cc(-c4ccccc4Cl)cs3)C2)cc1 (stereo not drawn)
inactive: inhibition [2] 8% | inhibition [3] 3% | outcome [5] | outcome [6] | outcome [7] | outcome [8]
active: growth inhibition [1] 64% | growth inhibition [4] 100%
